From PubChem BioAssay
Unmarked numbers belong to inactive results. For some of these results: Entries with a potency or affinity are not part of this list. The source made the active and inactive calls. Unless noted, the rule behind the calls is not given here.

How the values were obtained:
[1] = antimalarial activity against Dd2 strain (AID 2302;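 active = growth inhibition above 50% at the single 2 µM test dose, taken to imply half-maximal potency below 2 µM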;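 note: 0% = DMSO untreated growth and 100% = chloroquine plus artemisinin killed control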); settings: P. falciparum Dd2 in RBCs, LDH growth readout, 72 h; at 2 µM; active compounds read high
[2] = human hepatoma cell viability loss – ATP luminescence, cytotoxicity control for P. falciparum antimalarial project, primary screen (AID 2303;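 active = inhibition above 50%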;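 note: 0% = DMSO wells and 100% = digitonin-killed cells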); settings: HepG2 viability, 24-48 h, at 10 µM, active compounds read high
[3] = target: L-lactate dehydrogenase (Plasmodium falciparum (isolate CDC / Honduras)) (UniProt Q27743); test: PfLDH activity inhibition – cell lysate, 3D7 strain, counter-screen for P. falciparum growth inhibition project (AID 2304);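 note: 0% = vehicle and 100% = reference inhibitor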; settings: P. falciparum 3D7 crude extract, LDH APAD/NBT absorbance; at 2 µM; active compounds read high
Chain of L-lactate dehydrogenase (Plasmodium falciparum (isolate CDC / Honduras)) (Q27743 whole entry, looked up): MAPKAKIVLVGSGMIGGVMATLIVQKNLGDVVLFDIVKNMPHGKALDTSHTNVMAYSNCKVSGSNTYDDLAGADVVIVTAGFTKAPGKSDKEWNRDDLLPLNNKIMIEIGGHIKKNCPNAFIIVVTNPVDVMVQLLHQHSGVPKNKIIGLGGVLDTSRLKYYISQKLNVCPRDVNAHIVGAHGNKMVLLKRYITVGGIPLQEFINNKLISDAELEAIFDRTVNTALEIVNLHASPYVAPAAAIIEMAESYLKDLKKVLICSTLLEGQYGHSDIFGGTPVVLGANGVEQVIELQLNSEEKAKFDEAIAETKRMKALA

[4] = inhibition of 3D7 malaria parasite growth – strain 3D7 (AID 2306);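 note: 0% = DMSO wells and 100% = chloroquine plus artemisinin control wells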; settings: P. falciparum 3D7 erythrocytic growth, LDH absorbance, 72 h; at 2 µM; active compounds read high
[5] = target: Calcium-dependent protein kinase 1 (Plasmodium falciparum (isolate 3D7)) (UniProt P62344); test: PfCDPK1 kinase inhibitors, biochemical, TCAMS library (AID 1159585; cut-off not given, nearly all actives have IC50 up to about 0.98 µM;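 note: inhibitors leave more ATP so luminescence rises with inhibition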); settings: recombinant PfCDPK1, Kinase-Glo ATP depletion luminescence
Chain of Calcium-dependent protein kinase 1 (Plasmodium falciparum (isolate 3D7)) (P62344 whole entry, looked up): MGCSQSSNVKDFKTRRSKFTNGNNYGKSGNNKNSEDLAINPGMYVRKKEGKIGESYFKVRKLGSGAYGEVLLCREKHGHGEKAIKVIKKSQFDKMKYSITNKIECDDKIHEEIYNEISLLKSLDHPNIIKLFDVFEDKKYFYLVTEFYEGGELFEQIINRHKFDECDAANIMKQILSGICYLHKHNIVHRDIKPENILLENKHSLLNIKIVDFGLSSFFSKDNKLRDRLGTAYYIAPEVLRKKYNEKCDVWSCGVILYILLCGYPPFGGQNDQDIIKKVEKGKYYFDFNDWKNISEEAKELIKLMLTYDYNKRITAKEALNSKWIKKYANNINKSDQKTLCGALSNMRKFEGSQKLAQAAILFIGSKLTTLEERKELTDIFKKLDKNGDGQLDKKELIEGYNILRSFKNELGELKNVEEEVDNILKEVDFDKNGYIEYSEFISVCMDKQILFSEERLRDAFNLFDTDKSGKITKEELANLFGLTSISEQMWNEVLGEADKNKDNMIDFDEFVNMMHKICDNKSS

[6] = target: Plasmodium falciparum protein kinase 6 (PK6, PF3D7_1337100) (UniProt Q8IDW1); test: PfPK6 kinase inhibitors, biochemical, TCAMS library (AID 1159586); settings: recombinant PfPK6, Kinase-Glo ATP depletion luminescence
Chain of Plasmodium falciparum protein kinase 6 (PK6, PF3D7_1337100) (Q8IDW1 1-305): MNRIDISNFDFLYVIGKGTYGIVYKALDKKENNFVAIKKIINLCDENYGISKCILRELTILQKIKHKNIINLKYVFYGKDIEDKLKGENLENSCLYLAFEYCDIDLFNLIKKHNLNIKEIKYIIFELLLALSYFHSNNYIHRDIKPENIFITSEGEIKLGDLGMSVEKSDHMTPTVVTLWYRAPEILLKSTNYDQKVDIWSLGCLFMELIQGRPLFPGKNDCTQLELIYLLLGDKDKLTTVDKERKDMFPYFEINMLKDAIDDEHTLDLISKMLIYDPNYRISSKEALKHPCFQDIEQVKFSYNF

[7] = target: Protein kinase 7 (PK7), Plasmodium falciparum 3D7 (PF3D7_0213400) (UniProt Q7YTF7); test: inhibition of Plasmodium PK7 catalytic activity – biochemical, TCAMS antimalarial set, Kinase-Glo luminescence (AID 1159587); settings: recombinant PfPK7, Kinase-Glo ATP depletion luminescence
Chain of Protein kinase 7 (PK7), Plasmodium falciparum 3D7 (PF3D7_0213400) (Q7YTF7 1-343): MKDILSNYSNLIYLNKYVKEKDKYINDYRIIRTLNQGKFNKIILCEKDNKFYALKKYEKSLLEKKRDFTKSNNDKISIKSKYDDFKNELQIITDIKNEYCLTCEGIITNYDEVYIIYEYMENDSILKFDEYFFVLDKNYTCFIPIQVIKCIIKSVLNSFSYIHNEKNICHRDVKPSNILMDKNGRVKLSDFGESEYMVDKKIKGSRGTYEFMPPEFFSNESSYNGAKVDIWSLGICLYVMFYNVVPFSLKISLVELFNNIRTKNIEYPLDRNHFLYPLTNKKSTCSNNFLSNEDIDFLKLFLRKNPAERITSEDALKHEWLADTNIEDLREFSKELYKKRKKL

[8] = target: Calcium-dependent protein kinase 4 (Plasmodium falciparum (isolate 3D7)) (UniProt Q8IBS5); test: PfCDPK4 kinase inhibitors, biochemical, TCAMS library (AID 1159588; cut-off not given, nearly all actives have IC50 up to about 0.91 µM); settings: recombinant PfCDPK4, Kinase-Glo ATP depletion luminescence
Chain of Calcium-dependent protein kinase 4 (Plasmodium falciparum (isolate 3D7)) (Q8IBS5 whole entry, looked up): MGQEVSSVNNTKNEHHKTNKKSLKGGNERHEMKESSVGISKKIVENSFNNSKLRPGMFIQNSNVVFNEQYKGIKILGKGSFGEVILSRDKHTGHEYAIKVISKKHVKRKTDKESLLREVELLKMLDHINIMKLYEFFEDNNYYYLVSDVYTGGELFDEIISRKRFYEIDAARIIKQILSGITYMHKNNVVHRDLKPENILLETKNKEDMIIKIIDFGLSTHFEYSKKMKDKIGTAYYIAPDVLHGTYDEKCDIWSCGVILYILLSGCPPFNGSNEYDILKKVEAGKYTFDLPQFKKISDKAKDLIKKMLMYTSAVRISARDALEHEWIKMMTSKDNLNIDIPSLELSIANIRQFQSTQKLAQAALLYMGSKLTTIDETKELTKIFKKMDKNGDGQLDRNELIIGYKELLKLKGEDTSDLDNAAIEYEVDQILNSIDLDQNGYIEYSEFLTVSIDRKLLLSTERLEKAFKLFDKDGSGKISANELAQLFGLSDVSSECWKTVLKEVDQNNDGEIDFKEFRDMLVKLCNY

Structure (SMILES) | growth inhibition [1] | inhibition [2] | inhibition [3] [%] | growth inhibition [4] | outcome [5] | outcome [6] | outcome [7] | outcome [8]
COc1cc2nc(N3CCC(CNC(=O)c4ccc(C(C)=O)cc4)CC3)nc(N)c2cc1OC | 15% | 10% | 1 | 96% (active) | inactive | inactive | inactive | inactive
CCNc1cc(C(=O)N[C@@H](Cc2ccccc2)[C@H](O)CNCC(C)C)cc(N2CCCC2=O)c1 | 97% (active) | 16% | 3 | 98% (active) | inactive | inactive | inactive | inactive
CCN(CC)CCCC(C)Nc1ccnc2ccc(-c3ccccc3)cc12 (stereo not given) | 21% | 0% | 2 | 98% (active) | inactive | inactive | inactive | inactive
Cc1cc(C(=O)Nc2ccc3c(c2)CCN3C2CCN(Cc3cccc(F)c3F)C2)no1 (stereo not given) | 94% (active) | 0% | -4 | 95% (active) | inactive | inactive | inactive | inactive
CCOC(=O)c1c(CNc2ccncc2)n(C)c2cc(Br)c(OC(C)=O)cc12 | 93% (active) | -3% | 5 | 96% (active) | inactive | inactive | inactive | inactive
Cc1ccnc(NC(c2cccc(OCc3ccccc3)c2)c2ccc3cccnc3c2O)c1 (stereo not given) | 88% (active) | 26% | -2 | 95% (active) | inactive | inactive | inactive | inactive
O=C(Nc1cccc(C(F)(F)F)c1)c1ccc(S(=O)(=O)NCC2CCN(CC3CCCCC3)CC2)cc1 | 49% | 24% | -4 | 100% (active) | inactive | inactive | inactive | inactive
Cc1cc(CN2C(=O)C(c3ccccc3)(c3ccccc3)N=C2N)c(C(F)(F)F)o1 | 84% (active) | 11% | 4 | 97% (active) | inactive | inactive | inactive | inactive
COc1ccc(-c2ccc(NC(=O)c3ccccc3)cc2)cc1CN1CCCN(C)CC1 | 17% | 24% | 3 | 92% (active) | inactive | inactive | inactive | inactive
CCn1c(-c2nonc2N)nc2cnc(Oc3cccc(NC(=O)c4ccc(OCCN5CCCCC5)cc4)c3)cc21 | 7% | 16% | -1 | 98% (active) | inactive | inactive | inactive | inactive
Cc1cccc2[nH]c(-c3ccc(-c4cccc(CNCCN5CCNCC5)c4)cc3)nc12 | 2% | 9% | 1 | 85% (active) | inactive | inactive | inactive | inactive
Cc1cccc2c(N=NC(=S)N(C)C)c(O)[nH]c12 | 59% (active) | 48% | -5 | 96% (active) | inactive | inactive | inactive | inactive
CCCN(Cc1nnc(-c2ccco2)o1)C(=O)C1CCCN(C(=O)c2ccc(Cl)cc2)C1 (stereo not given) | 96% (active) | -3% | -1 | 96% (active) | inactive | inactive | inactive | inactive
NC1CCN(Cc2cccc(-c3ccc(-c4nc5ccc(C(F)(F)F)cc5[nH]4)cc3)c2)C1 (stereo not given) | 97% (active) | 21% | -9 | 99% (active) | inactive | inactive | inactive | inactive
COc1ccccc1N1CCN(C(C(=O)NCc2ccc(C)cc2)c2ccc(C)cc2)CC1 (stereo not given) | 79% (active) | 12% | 6 | 92% (active) | inactive | inactive | inactive | inactive
COc1ccc2c(NN=Cc3ccc(F)cc3)cc(C)nc2c1 | 99% (active) | 4% | -3 | 101% (active) | inactive | inactive | inactive | inactive
CO/C(=C\C=C\c1cc2cc(Cl)c(Cl)cc2[nH]1)C(=O)NCCCN1CCC(c2ccccc2)CC1 | 92% (active) | 33% | -1 | 100% (active) | inactive | inactive | inactive | inactive
O=C(Nc1ccc(Cl)cc1)Nc1cccc(-c2cccc(-c3nc4ccc(F)cc4[nH]3)c2)c1 | 84% (active) | 79% (active) | -2 | 100% (active) | inactive | inactive | inactive | inactive
CC(C)(C)c1ccc(OCC(=O)NC2CCN(c3ccnc4cc(Cl)ccc34)C2)cc1 (stereo not given) | 100% (active) | 17% | -2 | 98% (active) | inactive | inactive | inactive | inactive
Cc1cc(Nc2ccncc2)n2nc(C)c(-c3ccccc3Cl)c2n1 | 93% (active) | 2% | 4 | 99% (active) | inactive | inactive | inactive | inactive
